PubChem BioAssay AID1321 (The Scripps Research Institute Molecular Screening Center, 2008)
“And” between values parts separate entries of the source, which are not always exact repeats. Equal entries are not always repeated. Out of some 220,000 compounds screened, about 2,600 (1.2%) were called active.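 Rule for the calls: active = activation above the mean of all tested compounds plus 3 SD, set per screening run (cut at about 8.8% in these data); inactive = the rest.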 For the sample, actives were picked, then their nearest neighbours and some compounds at random. Where a structure was tested more than once in an assay, its records may differ in their call.

target: Wee1-like protein kinase (Homo sapiens) (UniProt P30291); assay: Wee1 degradation inhibitors, primary screen, cell-based, HeLa, Wee1K328M-luciferase, luminescence (AID 1321); conditions: HeLa Luc-Wee1K328M stability, at 5 µM, stronger effect = higher value, 100% = proteasome inhibitor MG132 effect;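 note: cells exposed to compound for 20 h before luminescence read; 0% = DMSO alone and 100% = MG132 at 30 µM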

Structure (SMILES)	reporter increase
O=C(Nc1cccc(C(F)(F)F)c1)c1ccc(N2CCNCC2)c([N+](=O)[O-])c1	1.22% (inactive)
CC(C)CNC(=O)/C=C/C(=O)O	31.4% (active) and -2.62% (inactive)
Brc1ccc(-c2noc(-c3ccccc3)n2)o1	0.13% (inactive)
Cn1c(SCC(=O)c2ccc(F)cc2)nnc1-c1ccccn1	-0.76% (inactive)
CCOC(=O)c1c(C)oc2ccc(OCC(=O)N(CC)CC)cc12	-2.85% (inactive)
CCOc1ccc(N2C(=O)CC(N(CCc3ccc(OC)c(OC)c3)C(=S)Nc3ccccc3)C2=O)cc1 (centres undefined)	10.8% (active)
Cn1c(=O)n(C)c2cc(NS(=O)(=O)c3ccc(F)cc3)ccc21	12.5% (active)
OCCC1CN(Cc2ccc(Oc3ncccn3)cc2)CCN1CCc1ccccc1 (centres undefined)	-0.52% (inactive)
CSCCC(Nc1nc2ccccc2s1)C(=O)O (centres undefined)	1.41% (inactive)
CCCC1CCC(=NNC(=S)NCCc2ccccc2)CC1 (centres undefined)	-0.9% (inactive)
Clc1ccc(C[n+]2cc(-c3ccccc3)n3c2CCC3)cc1	-0.29% (inactive)
O=c1c2ccccc2nnn1CSc1nnnn1-c1ccccc1	9.56% (active)
Cc1cc(C(=O)NNC(=S)Nc2ccccc2C)cs1	10.1% (active)
O=C1C2C3C=CC(C3)C2C(=O)N1c1ccc(S(=O)(=O)Nc2nccs2)cc1 (centres undefined)	-1.57% (inactive)
CC(C)(C)c1cc(P(=O)(c2ccccc2)c2ccccc2)ccc1O	0.95% (inactive)
O=C(CSc1nn(-c2ccc(F)cc2)c(=S)s1)NC1CCS(=O)(=O)C1 (centres undefined)	0.51% (inactive)
O=C(COc1ccccc1)N1CCN=C1SCc1cccc(F)c1	-0.6% (inactive)
Cc1ccc(NC(=O)CSCC(=O)NC2CCCCC2)cc1	0.26% (inactive)
COC(=O)Cn1c(O)c(N=NC(=O)OC)c2ccccc21	-1.42% (inactive)
O=C(Cn1ncc(N2CCCC2)c(Br)c1=O)c1ccc(Cl)cc1	9.08% (active)
OC(c1ccccc1)C(CN1CCOCC1)c1ccccc1 (centres undefined)	0.23% (inactive)
Cc1ccccc1Nc1nc(N)nc(CSc2ccccc2)n1	5.12% (inactive)

Structure (SMILES)	reporter increase
CCCCOC(=O)c1ccc(NC(c2ccc(C)cc2)P(=O)(OC)OC)cc1 (centres undefined)	8.49% (inactive)
CCCS(=O)(=O)N1CCCC(C(=O)N2CCN(c3ccccc3)CC2)C1 (centres undefined)	-1.94% (inactive)
COc1cc(OC)cc(C(=O)NC(=S)N2CCN(c3ccc(C(F)(F)F)cc3[N+](=O)[O-])CC2)c1	12.2% (active)
Cc1ccc2nc(C)c3c(c2c1)N(c1ccccc1)CC3	2.22% (inactive)
Cc1cc(CO)nn1-c1ccc([N+](=O)[O-])cc1	-1.77% (inactive)
O=c1cc(CSc2ccccn2)nc(N2CCN(c3ccccc3)CC2)[nH]1	10.3% (active)
O=S(=O)(NCc1cccnc1)c1ccc(Br)s1	3.49% (inactive)
O=[N+]([O-])C(=c1ccc2c(c1)N1C3=C(CCCC3)CC3CCCCC31N=2)[N+](=O)[O-] (centres undefined)	-2.36% (inactive)
Cc1nnsc1C(=O)N/N=C/c1ccccc1Cl	2.61% (inactive)
O=C(O)C#Cc1cccc2ccccc12	6.16% (inactive)
O=C(NN1C(=O)C2C(C1=O)C1C=CC2C12CC2)c1ccccc1Cl (centres undefined)	1.5% (inactive)
O=C(O)c1cccc2c1C(=O)N(C1CCCCC1)C2	-0.13% (inactive)
O=S(=O)(NCc1ccccn1)c1ccc(Br)s1	9.46% (active)
Cn1nc(C(F)(F)F)cc1C(=O)O	-1.44% (inactive)
CC(=O)N(OCc1ccc(OC(C)C)c(Cl)c1)C(C)=O	2.11% (inactive)
COc1cccc(-c2nnc(SCCOc3ccc4c(C)cc(=O)oc4c3)o2)c1	9.51% (active)
COc1c(C=O)c(CCN(C)C(=O)c2ccc(F)cc2)cc2c1OCO2	0.06% (inactive)
CCOc1ccc(N2C(=O)CC(N(O)c3ccccc3)C2=O)cc1 (centres undefined)	7.01% (inactive)
Cc1ccc(Cc2cnc(NC(=O)/C(C#N)=C/c3ccc(-c4cccc([N+](=O)[O-])c4)o3)s2)cc1	-0.97% (inactive)
Cc1ccc(/C=N/NC(=S)Nc2cccc(S(=O)(=O)N(C)C)c2)o1	9.21% (active)
CCCC(=O)n1nc(-c2ccccc2)nc1N	-0.53% (inactive)
Cc1nnc(SCC(=O)N2CCc3ccccc32)n1-c1ccccc1	4.42% (inactive)

Structure (SMILES)	reporter increase
CC(C)CNC(=O)C(=O)NCc1ccccc1	-2.69% (inactive)
CCOC(=O)COc1ccc([N+](=O)[O-])cc1	-1.98% (inactive)
O=C(NCc1ccccc1)c1ccc(S(=O)(=O)Nc2cccc(C(F)(F)F)c2)cc1	-0.38% (inactive)
CCOc1ccc(NC(=S)NC(=O)/C=C/c2ccc(OC)cc2)c([N+](=O)[O-])c1	9.57% (active)
O=C(NCc1cccs1)c1ccc(Br)o1	-0.94% (inactive)
Cc1ccc(N2C(=O)CC(N3CCSCC3)C2=O)c(C)c1 (centres undefined)	-2.9% (inactive)
S=c1nc2ccccc2c2nc(-c3cccnc3)[nH]n12	1.58% (inactive)
O=C(O)C(NS(=O)(=O)c1cccc2nsnc12)c1ccccc1 (centres undefined)	-0.72% (inactive)
COc1ccc(C(=O)N/N=C2\CCS(=O)(=O)c3ccc(F)cc32)cc1OC	0.62% (inactive)
O=C(NC1C2CC3CC(C2)CC1C3)c1ccc(N2CCNCC2)c([N+](=O)[O-])c1 (centres undefined)	-0.74% (inactive)
CCOP(=O)(OCC)C(Nc1cccc(C)c1)c1ccc(F)cc1 (centres undefined)	10.8% (active)
O=C(O)CCn1cc(/C=C/C(=O)c2ccc(Cl)cc2)c(-c2cccc(Br)c2)n1	-0.48% (inactive)
CC(NC(=O)C(C)(C)C)C(c1cccs1)N1CCN(Cc2ccccc2)CC1 (centres undefined)	-2.56% (inactive)
COc1ccc(CCN2C(=O)CC(N3CCC(C(N)=O)CC3)C2=O)cc1OC (centres undefined)	-3% (inactive)
Cc1nnc(SCC(=O)N2CCc3ccccc3C2)s1	-1.25% (inactive)
COc1ccc(Br)cc1/C=N/NC(=O)c1cccc(S(=O)(=O)N2CCOCC2)c1	8.21% (inactive)
COc1ccc(-c2noc(CSc3ccc(C)cc3)n2)cc1	13.7% (active)
CC(C)COC(=O)n1c(=O)oc2ccc(S(=O)(=O)N3CCCCC3)cc21	-1.87% (inactive)
Cc1cccc(C(=O)NC(=S)N2CCN(c3ccc([N+](=O)[O-])cc3)CC2)c1	-1.67% (inactive)
CCN(CC)C(=O)CSC(Nc1cccc(F)c1)=C(C#N)C#N	-3.44% (inactive)
